Measurements from ChEMBL document CHEMBL1961873, “Compounds: GSK PKIS; Assays: Nanosyn kinase panel” (2012).

Each molecule was assayed against Dual specificity mitogen-activated protein kinase kinase 1 (Homo sapiens) (UniProt Q02750). Conditions: at 1 µM.
Dual specificity mitogen-activated protein kinase kinase 1 (Homo sapiens), sequence (Q02750 whole entry): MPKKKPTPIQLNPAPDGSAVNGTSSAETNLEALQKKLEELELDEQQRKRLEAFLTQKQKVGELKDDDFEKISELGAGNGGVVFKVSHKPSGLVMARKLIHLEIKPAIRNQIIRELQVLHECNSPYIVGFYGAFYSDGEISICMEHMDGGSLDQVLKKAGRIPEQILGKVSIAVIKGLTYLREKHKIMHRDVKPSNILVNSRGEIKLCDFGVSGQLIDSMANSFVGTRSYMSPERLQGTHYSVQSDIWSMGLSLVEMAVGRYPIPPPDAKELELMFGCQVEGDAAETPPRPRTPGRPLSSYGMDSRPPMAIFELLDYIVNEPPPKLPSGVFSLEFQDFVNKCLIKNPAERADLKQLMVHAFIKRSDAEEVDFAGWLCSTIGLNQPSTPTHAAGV
COc1cccc(/C=N/Nc2ncnc3c2cnn3-c2cccc(OC)c2)c1 was tested, and the inhibition was 2.66%. COc1ccc2ncn(-c3cc(O[C@H](C)c4ccccc4Cl)c(C(N)=O)s3)c2c1 showed an inhibition of 2.76%. With O=C(Nc1n[nH]c2cc(-c3cc(F)ccc3F)ccc12)C1CC1 the inhibition was 4.19%. Molecule COc1ccc(-c2ccc3c(NC(=O)C4CC4)n[nH]c3n2)cc1 has an inhibition of 2.1%. With Clc1ccc(CNc2nccc(-c3cnn4ncccc34)n2)cc1 the inhibition was 2.12%. In the case of CN(C)CCOc1ccc(-c2cc(-c3ccc4c(c3)CCC4=NO)c(-c3ccncc3)o2)cc1, the inhibition is reported as 2.23%. COc1cc(N2CCN(C(C)C)CC2)ccc1Nc1nc(Nc2ccc(F)cc2C(=O)NC[C@@H](O)CO)c2cc[nH]c2n1 showed an inhibition of 5.77%. Work on Cc1ccc(C(=O)NC(C)C)cc1-c1ccc(C(=O)NCC2CC2)cc1 yielded an inhibition of -1.83%. O=C(Nc1ccc(Oc2ccc3[nH]c(NC(=O)c4ccccc4)nc3c2)cc1)Nc1cc(C(F)(F)F)ccc1F gave an inhibition of 2.61%. Cc1ccc(C(=O)NC2CCC2)cc1-c1ccc(C(=O)NCC2CC2)cc1 gave an inhibition of 2.71%. O=C1Nc2ccc(I)cc2C1=Cc1cc(Br)c(O)c(Br)c1 was tested, and the inhibition was 3.62%. In the case of COc1cc(C)c(N(C)C(=O)CN(C)C)cc1Nc1nc(Nc2cccc(F)c2C(N)=O)c2cc[nH]c2n1, the inhibition is reported as 4.56%. With NS(=O)(=O)c1ccc(N/N=C2\C(=O)Nc3ccc(-c4cnco4)cc32)cc1 the inhibition was 5.31%. For CS(=O)(=O)CCNCc1ccc(-c2ccc3ncnc(Nc4ccc(OCc5ccccc5)c(Br)c4)c3c2)o1, the inhibition was 1.78%. Molecule COc1cccc(-n2cnc3c(N/N=C/c4ccncc4)ncnc32)c1 has an inhibition of -0.71%. Work on Cc1ccc(NC(=O)c2ccoc2)cc1-c1ccc(C(=O)NCC2CC2)cc1 yielded an inhibition of 2.27%. Molecule COc1ccc2cc(-c3c(-c4ccncc4)nc(-c4ccc([S+](C)[O-])cc4C)n3C)ccc2c1 (stereo not drawn) has an inhibition of -1.09%. For CCS(=O)(=O)c1ccc(OC)c(Nc2ncc(-c3cccc(-c4ccccc4F)c3)o2)c1, the inhibition was -0.23%. With Fc1ccc(-c2ncn(C3CCNCC3)c2-c2ccnc(Oc3ccc(F)c(F)c3)n2)cc1 the inhibition was 3.8%. For COc1ccc2cc(-c3c(-c4ccncc4)nc(-c4ccc(S(C)(=O)=O)cc4C)n3C)ccc2c1, the inhibition was 4.97%. O=C1NC(=O)C(c2cccc(Cl)c2)=C1Nc1ccc(Cl)c(C(=O)O)c1 showed an inhibition of 2.84%. CN(C)c1ccc2c(c1)/C(=C/Nc1ccc(S(N)(=O)=O)cc1)C(=O)N2 was tested, and the inhibition was 6.25%. Molecule CN(c1ccc(NC(=O)Nc2c(Cl)cccc2Cl)cc1)c1ccnc(Nc2cccc(CS(C)(=O)=O)c2)n1 has an inhibition of 5.34%. Molecule COc1ccc(C2=C(N3CCc4ccccc43)C(=O)NC2=O)cc1 has an inhibition of 4.03%. NS(=O)(=O)c1ccc(Nc2cc(-c3ccc(O)c(F)c3)n[nH]2)cc1 gave an inhibition of -3.65%. COc1cc2ncn(-c3cc(OCCc4ccccc4)c(C(N)=O)s3)c2cc1OC showed an inhibition of 2.39%. In the case of CN1CCN(CCCNc2nc3ccc(Oc4ccc(NC(=O)Nc5cc(C(F)(F)F)ccc5F)cc4)cc3[nH]2)CC1, the inhibition is reported as 1.94%. With CCc1ccc(Oc2nccc(-c3c(-c4ccc(F)cc4)ncn3C3CCNCC3)n2)cc1 the inhibition was 8.98%. CCS(=O)(=O)c1ccc(OC)c(Nc2ncc(-c3ccccc3Cl)o2)c1 gave an inhibition of 0.4%. c1ccc(-c2n[nH]cc2-c2ccnc(-c3ccc(OCCN4CCOCC4)cc3)c2)nc1 gave an inhibition of -0.3%. Work on COc1cc(Nc2ncc3c(C)nc(-c4cccc(Oc5ccccc5)c4)n3n2)cc(OC)c1OC yielded an inhibition of 9.12%. CNC(=O)c1cncc(/C=C/c2c(C)cccc2C)c1 was tested, and the inhibition was 0.41%. COc1cc(Nc2ncc3c(C)nc(-c4cccc(C(F)(F)F)c4)n3n2)cc(OC)c1OC gave an inhibition of 10.7%. CCN(CC)Cc1ccc(Nc2nccc(-c3cnn4ncccc34)n2)cc1 gave an inhibition of 13.1%.

Each molecule was assayed against Misshapen-like kinase 1 (Homo sapiens) (UniProt Q8N4C8). Conditions: at 0.1 µM.
Misshapen-like kinase 1 (Homo sapiens), sequence (Q8N4C8 whole entry, looked up): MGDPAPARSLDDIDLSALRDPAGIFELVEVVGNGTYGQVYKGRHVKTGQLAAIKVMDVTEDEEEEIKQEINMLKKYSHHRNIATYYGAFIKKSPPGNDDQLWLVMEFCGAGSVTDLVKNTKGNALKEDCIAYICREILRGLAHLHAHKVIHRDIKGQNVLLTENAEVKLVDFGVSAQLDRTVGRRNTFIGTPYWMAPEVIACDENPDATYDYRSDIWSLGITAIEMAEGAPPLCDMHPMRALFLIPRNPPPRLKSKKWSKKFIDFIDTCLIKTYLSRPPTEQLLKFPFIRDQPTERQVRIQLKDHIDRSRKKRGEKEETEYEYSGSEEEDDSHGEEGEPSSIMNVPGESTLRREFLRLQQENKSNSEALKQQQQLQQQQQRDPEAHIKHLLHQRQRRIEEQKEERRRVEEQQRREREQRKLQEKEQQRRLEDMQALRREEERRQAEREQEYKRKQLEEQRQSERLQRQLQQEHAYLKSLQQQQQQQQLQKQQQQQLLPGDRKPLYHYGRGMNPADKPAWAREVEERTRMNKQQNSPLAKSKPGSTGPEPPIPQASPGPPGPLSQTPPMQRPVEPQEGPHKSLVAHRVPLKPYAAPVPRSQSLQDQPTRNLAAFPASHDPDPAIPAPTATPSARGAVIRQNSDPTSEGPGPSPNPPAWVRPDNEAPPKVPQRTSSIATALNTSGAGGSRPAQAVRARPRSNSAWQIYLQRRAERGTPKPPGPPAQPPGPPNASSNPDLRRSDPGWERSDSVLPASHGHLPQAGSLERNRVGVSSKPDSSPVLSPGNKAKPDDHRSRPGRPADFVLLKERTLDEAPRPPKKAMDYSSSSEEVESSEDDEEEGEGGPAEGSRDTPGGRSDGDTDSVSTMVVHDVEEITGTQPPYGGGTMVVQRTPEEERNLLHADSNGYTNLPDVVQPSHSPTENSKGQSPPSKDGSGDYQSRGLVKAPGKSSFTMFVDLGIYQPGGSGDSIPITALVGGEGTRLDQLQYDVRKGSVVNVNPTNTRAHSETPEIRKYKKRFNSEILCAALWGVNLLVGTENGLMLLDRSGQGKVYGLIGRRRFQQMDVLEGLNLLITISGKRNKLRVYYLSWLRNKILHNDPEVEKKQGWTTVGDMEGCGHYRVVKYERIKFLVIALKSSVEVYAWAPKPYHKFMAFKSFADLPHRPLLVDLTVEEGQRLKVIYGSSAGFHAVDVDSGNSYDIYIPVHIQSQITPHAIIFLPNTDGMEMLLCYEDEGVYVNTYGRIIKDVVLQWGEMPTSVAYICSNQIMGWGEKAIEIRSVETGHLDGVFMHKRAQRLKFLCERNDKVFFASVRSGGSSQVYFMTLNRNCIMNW
Molecule COc1cccc(/C=N/Nc2ncnc3c2cnn3-c2cccc(OC)c2)c1 has an inhibition of 5.65%. COc1ccc2ncn(-c3cc(O[C@H](C)c4ccccc4Cl)c(C(N)=O)s3)c2c1 showed an inhibition of 5.84%. For O=C(Nc1n[nH]c2cc(-c3cc(F)ccc3F)ccc12)C1CC1, the inhibition was 11.6%. Work on COc1ccc(-c2ccc3c(NC(=O)C4CC4)n[nH]c3n2)cc1 yielded an inhibition of 5.24%. Work on Clc1ccc(CNc2nccc(-c3cnn4ncccc34)n2)cc1 yielded an inhibition of 1.36%. Work on CN(C)CCOc1ccc(-c2cc(-c3ccc4c(c3)CCC4=NO)c(-c3ccncc3)o2)cc1 yielded an inhibition of 0.59%. With COc1cc(N2CCN(C(C)C)CC2)ccc1Nc1nc(Nc2ccc(F)cc2C(=O)NC[C@@H](O)CO)c2cc[nH]c2n1 the inhibition was 7.5%. Cc1ccc(C(=O)NC(C)C)cc1-c1ccc(C(=O)NCC2CC2)cc1 was tested, and the inhibition was -3.61%. Work on O=C(Nc1ccc(Oc2ccc3[nH]c(NC(=O)c4ccccc4)nc3c2)cc1)Nc1cc(C(F)(F)F)ccc1F yielded an inhibition of 3.26%. With Cc1ccc(C(=O)NC2CCC2)cc1-c1ccc(C(=O)NCC2CC2)cc1 the inhibition was 5.5%. O=C1Nc2ccc(I)cc2C1=Cc1cc(Br)c(O)c(Br)c1 gave an inhibition of 18.9%. For COc1cc(C)c(N(C)C(=O)CN(C)C)cc1Nc1nc(Nc2cccc(F)c2C(N)=O)c2cc[nH]c2n1, the inhibition was 2.85%. With NS(=O)(=O)c1ccc(N/N=C2\C(=O)Nc3ccc(-c4cnco4)cc32)cc1 the inhibition was 51.6%. Work on CS(=O)(=O)CCNCc1ccc(-c2ccc3ncnc(Nc4ccc(OCc5ccccc5)c(Br)c4)c3c2)o1 yielded an inhibition of 4.51%. Molecule COc1cccc(-n2cnc3c(N/N=C/c4ccncc4)ncnc32)c1 has an inhibition of 2.27%. Molecule Cc1ccc(NC(=O)c2ccoc2)cc1-c1ccc(C(=O)NCC2CC2)cc1 has an inhibition of 2.91%. With COc1ccc2cc(-c3c(-c4ccncc4)nc(-c4ccc([S+](C)[O-])cc4C)n3C)ccc2c1 (stereo not drawn) the inhibition was 0.1%. Molecule CCS(=O)(=O)c1ccc(OC)c(Nc2ncc(-c3cccc(-c4ccccc4F)c3)o2)c1 has an inhibition of 1.27%. With Fc1ccc(-c2ncn(C3CCNCC3)c2-c2ccnc(Oc3ccc(F)c(F)c3)n2)cc1 the inhibition was 8.56%. COc1ccc2cc(-c3c(-c4ccncc4)nc(-c4ccc(S(C)(=O)=O)cc4C)n3C)ccc2c1 was tested, and the inhibition was 6.31%. For O=C1NC(=O)C(c2cccc(Cl)c2)=C1Nc1ccc(Cl)c(C(=O)O)c1, the inhibition was 4.74%. Molecule CN(C)c1ccc2c(c1)/C(=C/Nc1ccc(S(N)(=O)=O)cc1)C(=O)N2 has an inhibition of 18.1%. CN(c1ccc(NC(=O)Nc2c(Cl)cccc2Cl)cc1)c1ccnc(Nc2cccc(CS(C)(=O)=O)c2)n1 was tested, and the inhibition was 21.2%. In the case of COc1ccc(C2=C(N3CCc4ccccc43)C(=O)NC2=O)cc1, the inhibition is reported as 7.89%. Molecule NS(=O)(=O)c1ccc(Nc2cc(-c3ccc(O)c(F)c3)n[nH]2)cc1 has an inhibition of 11.6%. COc1cc2ncn(-c3cc(OCCc4ccccc4)c(C(N)=O)s3)c2cc1OC showed an inhibition of 5.52%. Work on CN1CCN(CCCNc2nc3ccc(Oc4ccc(NC(=O)Nc5cc(C(F)(F)F)ccc5F)cc4)cc3[nH]2)CC1 yielded an inhibition of 1.67%. Molecule CCc1ccc(Oc2nccc(-c3c(-c4ccc(F)cc4)ncn3C3CCNCC3)n2)cc1 has an inhibition of 4.83%. With CCS(=O)(=O)c1ccc(OC)c(Nc2ncc(-c3ccccc3Cl)o2)c1 the inhibition was 4.25%. Work on c1ccc(-c2n[nH]cc2-c2ccnc(-c3ccc(OCCN4CCOCC4)cc3)c2)nc1 yielded an inhibition of 20.2%. For COc1cc(Nc2ncc3c(C)nc(-c4cccc(Oc5ccccc5)c4)n3n2)cc(OC)c1OC, the inhibition was 1.96%. Work on CNC(=O)c1cncc(/C=C/c2c(C)cccc2C)c1 yielded an inhibition of 1.75%. In the case of COc1cc(Nc2ncc3c(C)nc(-c4cccc(C(F)(F)F)c4)n3n2)cc(OC)c1OC, the inhibition is reported as 10.5%. Work on CCN(CC)Cc1ccc(Nc2nccc(-c3cnn4ncccc34)n2)cc1 yielded an inhibition of 5.68%.
